{"source": "PubChem BioAssay (NCI)", "key": {"[1]": {"assay": "NCI Yeast Anticancer Drug Screen. Data for the rad52 strain (AID 147);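 note: 0% = growth of vehicle-treated control cultures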", "conditions": "S. cerevisiae rad52 mutant growth inhibition, stronger effect = higher value", "outline": "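The repair-mutant yeast strain was incubated with compounds, then growth was read and inhibition derived relative to vehicle.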"}, "[2]": {"assay": "NCI Yeast Anticancer Drug Screen. Data for the wt1 strain (AID 149);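 note: 0% = growth of vehicle-treated wt1 cultures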", "conditions": "S. cerevisiae wt1 strain (SPY 50644) growth inhibition, stronger effect = higher value", "outline": "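Compounds are added to wt1 yeast cultures. Growth is then measured. Inhibition is expressed relative to vehicle-treated controls.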"}, "[3]": {"assay": "NCI Yeast Anticancer Drug Screen. Data for the rad50EPP+ strain (AID 151);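 note: 0% = growth of vehicle-treated control cultures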", "conditions": "S. cerevisiae rad50 mutant strain, stronger effect = higher value", "outline": "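Vehicle-normalised growth inhibition; rad50EPP+ yeast strain, altered in DNA damage repair, compound-treated.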"}, "[4]": {"assay": "NCI Yeast Anticancer Drug Screen. Data for the mgt1 strain (AID 153)", "conditions": "S. cerevisiae mgt1 mutant growth inhibition, stronger effect = higher value", "outline": "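Vehicle-normalized growth inhibition is determined in mgt1 yeast, a strain selected for a defined alteration in DNA repair or cell cycle control.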"}, "[5]": {"assay": "NCI Yeast Anticancer Drug Screen. Data for the rad50 strain (AID 155);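 note: 0% = growth of vehicle-only cultures of the same strain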", "conditions": "S. cerevisiae rad50 strain growth inhibition, stronger effect = higher value", "outline": "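Inhibition values express reduced yeast growth in compound-treated cultures relative to vehicle-treated controls.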"}, "[6]": {"assay": "NCI Yeast Anticancer Drug Screen. Data for the mec2-1 strain (AID 157)", "conditions": "S. cerevisiae mec2-1 strain, stronger effect = higher value", "outline": "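Mutant yeast (mec2-1) grown with compound; growth inhibition relative to vehicle control reported.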"}, "[7]": {"assay": "NCI Yeast Anticancer Drug Screen. Data for the sgs1 mgt1 strain (AID 161);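 note: 0% = growth of cultures given vehicle only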", "conditions": "S. cerevisiae sgs1 mgt1 strain, stronger effect = higher value", "outline": "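Yeast cells carrying a defined DNA-repair defect were exposed to test compounds. Growth inhibition was measured relative to vehicle-treated controls.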"}, "[8]": {"assay": "NCI Yeast Anticancer Drug Screen. Data for the CLN2oe strain (AID 163);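 note: 0% = growth of vehicle-only control cultures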", "conditions": "S. cerevisiae CLN2oe strain, stronger effect = higher value", "outline": "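Compounds are applied to yeast harbouring a defined cell-cycle control change; reduced growth compared with vehicle-treated controls gives the value.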"}, "[9]": {"assay": "NCI Yeast Anticancer Drug Screen. Data for the cln2 rad14 strain (AID 165);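 note: 0% = growth equal to vehicle treated cultures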", "conditions": "S. cerevisiae cln2 rad14 strain, stronger effect = higher value", "outline": "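Readout is yeast growth inhibition versus vehicle-treated controls, using a strain with cln2 and rad14 alterations exposed to compound.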"}, "[10]": {"assay": "NCI Yeast Anticancer Drug Screen. Data for the bub3 strain (AID 167)", "conditions": "S. cerevisiae bub3 mutant strain, stronger effect = higher value", "outline": "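Steps: expose the mutant yeast strain to compound; grow alongside vehicle-treated cultures; measure growth; express inhibition against the vehicle cultures.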"}, "[11]": {"assay": "NCI Yeast Anticancer Drug Screen. Data for the wt2 strain (AID 169);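 note: 0% = growth of vehicle-treated yeast cultures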", "conditions": "S. cerevisiae wt2 strain growth inhibition, stronger effect = higher value", "outline": "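Against vehicle-treated controls, the growth of yeast exposed to each compound was compared, and the inhibition was recorded.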"}, "[12]": {"assay": "NCI Yeast Anticancer Drug Screen. Data for the mlh1 strain (AID 171);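 note: 0% = growth of vehicle-treated control cultures of the same strain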", "conditions": "S. cerevisiae mlh1 strain growth inhibition, stronger effect = higher value", "outline": "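Measured: yeast growth. Reference: vehicle-treated controls. Organism: strain with a defined alteration affecting DNA damage repair or cell cycle control, treated with compound.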"}, "[13]": {"assay": "NCI Yeast Anticancer Drug Screen. Data for the sgs1 strain (AID 173);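 note: 0% = growth of vehicle-only control cultures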", "conditions": "S. cerevisiae sgs1 mutant, stronger effect = higher value", "outline": "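Each compound was added to cultures of the altered yeast strain. Growth was recorded, and inhibition was derived by comparison with vehicle controls.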"}, "[14]": {"assay": "NCI Yeast Anticancer Drug Screen. Data for the mlh1 rad18 strain (AID 175)", "conditions": "S. cerevisiae mlh1 rad18 strain growth inhibition, stronger effect = higher value", "outline": "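Genetically defined yeast (DNA repair-deficient) exposed to compounds; growth inhibition determined relative to vehicle.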"}, "[15]": {"assay": "NCI Yeast Anticancer Drug Screen. Data for the rad18 strain (AID 177)", "conditions": "S. cerevisiae rad18 mutant growth inhibition, stronger effect = higher value", "outline": "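Vehicle-treated cultures served as the baseline for scoring compound-induced growth inhibition in DNA-repair-mutant yeast.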"}, "[16]": {"conditions": "at 5.0 µM (retest, dose inferred, filed as 0.5)"}, "[17]": {"conditions": "at 50.0 µM (retest, dose inferred, filed as 5.0)"}}, "note": "The panel holds about 79,000 compounds, 15% with a hit somewhere; the sample as a whole holds those more often. Values without a mark were called inactive. Activity calls are given as the source filed them. Cut-off read from the data, not from the text of the source: active = growth inhibition above about 70%; inactive = the rest."}
{"smiles": "OCC(Cn1cncn1)(c1ccc(F)cc1F)n1cncn1", "note": "(stereo not drawn)", "values": [{"measurement": "growth inhibition", "setting": "[1]; at 1.2 µM", "result": 35, "unit": "%"}, {"measurement": "growth inhibition", "setting": "[1]; at 3.7 µM", "result": 57, "unit": "%"}, {"measurement": "growth inhibition", "setting": "[1]; at 11.0 µM", "result": 63, "unit": "%"}, {"measurement": "growth inhibition", "setting": "[1]; at 33.0 µM", "result": 66, "unit": "%"}, {"measurement": "growth inhibition", "setting": "[1]; at 100.0 µM", "result": 65, "unit": "%"}, {"measurement": "growth inhibition", "setting": "[2]; at 1.2 µM", "result": 13, "unit": "%"}, {"measurement": "growth inhibition", "setting": "[2]; at 3.7 µM", "result": 40, "unit": "%"}, {"measurement": "growth inhibition", "setting": "[2]; at 11.0 µM", "result": 45, "unit": "%"}, {"measurement": "growth inhibition", "setting": "[2]; at 33.0 µM", "result": 43, "unit": "%"}, {"measurement": "growth inhibition", "setting": "[2]; at 100.0 µM", "result": 42, "unit": "%"}, {"measurement": "growth inhibition", "setting": "[3]; at 1.2 µM", "result": 2, "unit": "%"}, {"measurement": "growth inhibition", "setting": "[3]; at 3.7 µM", "result": 28, "unit": "%"}, {"measurement": "growth inhibition", "setting": "[3]; at 11.0 µM", "result": "86% (active)"}, {"measurement": "growth inhibition", "setting": "[3]; at 33.0 µM", "result": "92% (active)"}, {"measurement": "growth inhibition", "setting": "[3]; at 100.0 µM", "result": "94% (active)"}, {"measurement": "growth inhibition", "setting": "[4]; at 1.2 µM", "result": 33, "unit": "%"}, {"measurement": "growth inhibition", "setting": "[4]; at 3.7 µM", "result": 62, "unit": "%"}, {"measurement": "growth inhibition", "setting": "[4]; at 11.0 µM", "result": 65, "unit": "%"}, {"measurement": "growth inhibition", "setting": "[4]; at 33.0 µM", "result": 66, "unit": "%"}, {"measurement": "growth inhibition", "setting": "[4]; at 100.0 µM", "result": 65, "unit": "%"}, {"measurement": "growth inhibition", "setting": "[5]; at 1.2 µM", "result": 34, "unit": "%"}, {"measurement": "growth inhibition", "setting": "[5]; at 3.7 µM", "result": 54, "unit": "%"}, {"measurement": "growth inhibition", "setting": "[5]; [16]", "result": 55, "unit": "%"}, {"measurement": "growth inhibition", "setting": "[5]; at 11.0 µM", "result": 59, "unit": "%"}, {"measurement": "growth inhibition", "setting": "[5]; at 33.0 µM", "result": 59, "unit": "%"}, {"measurement": "growth inhibition", "setting": "[5]; [17]", "result": "77% (active)"}, {"measurement": "growth inhibition", "setting": "[5]; at 50.0 µM", "result": 61.8, "unit": "%"}, {"measurement": "growth inhibition", "setting": "[5]; at 100.0 µM", "result": 60, "unit": "%"}, {"measurement": "growth inhibition", "setting": "[6]; at 1.2 µM", "result": 27, "unit": "%"}, {"measurement": "growth inhibition", "setting": "[6]; at 3.7 µM", "result": 45, "unit": "%"}, {"measurement": "growth inhibition", "setting": "[6]; [16]", "result": 41, "unit": "%"}, {"measurement": "growth inhibition", "setting": "[6]; at 11.0 µM", "result": 53, "unit": "%"}, {"measurement": "growth inhibition", "setting": "[6]; at 33.0 µM", "result": 53, "unit": "%"}, {"measurement": "growth inhibition", "setting": "[6]; [17]", "result": 61, "unit": "%"}, {"measurement": "growth inhibition", "setting": "[6]; at 50.0 µM", "result": 44.2, "unit": "%"}, {"measurement": "growth inhibition", "setting": "[6]; at 100.0 µM", "result": 52, "unit": "%"}, {"measurement": "growth inhibition", "setting": "[7]; [16]", "result": 67, "unit": "%"}, {"measurement": "growth inhibition", "setting": "[7]; [17]", "result": "78% (active)"}, {"measurement": "growth inhibition", "setting": "[7]; at 50.0 µM", "result": 68.2, "unit": "%"}, {"measurement": "growth inhibition", "setting": "[8]; at 1.2 µM", "result": 29, "unit": "%"}, {"measurement": "growth inhibition", "setting": "[8]; at 3.7 µM", "result": 51, "unit": "%"}, {"measurement": "growth inhibition", "setting": "[8]; at 11.0 µM", "result": 62, "unit": "%"}, {"measurement": "growth inhibition", "setting": "[8]; at 33.0 µM", "result": 65, "unit": "%"}, {"measurement": "growth inhibition", "setting": "[8]; at 100.0 µM", "result": 68, "unit": "%"}, {"measurement": "growth inhibition", "setting": "[9]; [16]", "result": 22, "unit": "%"}, {"measurement": "growth inhibition", "setting": "[9]; [17]", "result": "81% (active)"}, {"measurement": "growth inhibition", "setting": "[9]; at 50.0 µM", "result": 63, "unit": "%"}, {"measurement": "growth inhibition", "setting": "[10]; at 1.2 µM", "result": 27, "unit": "%"}, {"measurement": "growth inhibition", "setting": "[10]; at 3.7 µM", "result": 54, "unit": "%"}, {"measurement": "growth inhibition", "setting": "[10]; [16]", "result": 14, "unit": "%"}, {"measurement": "growth inhibition", "setting": "[10]; at 11.0 µM", "result": 69, "unit": "%"}, {"measurement": "growth inhibition", "setting": "[10]; at 33.0 µM", "result": 69, "unit": "%"}, {"measurement": "growth inhibition", "setting": "[10]; [17]", "result": "84% (active)"}, {"measurement": "growth inhibition", "setting": "[10]; at 50.0 µM", "result": "71% (active)"}, {"measurement": "growth inhibition", "setting": "[10]; at 100.0 µM", "result": 66, "unit": "%"}, {"measurement": "growth inhibition", "setting": "[11]; at 1.2 µM", "result": 31, "unit": "%"}, {"measurement": "growth inhibition", "setting": "[11]; at 3.7 µM", "result": 57, "unit": "%"}, {"measurement": "growth inhibition", "setting": "[11]; at 11.0 µM", "result": 64, "unit": "%"}, {"measurement": "growth inhibition", "setting": "[11]; at 33.0 µM", "result": 61, "unit": "%"}, {"measurement": "growth inhibition", "setting": "[11]; at 100.0 µM", "result": 57, "unit": "%"}, {"measurement": "growth inhibition", "setting": "[12]; at 1.2 µM", "result": 22, "unit": "%"}, {"measurement": "growth inhibition", "setting": "[12]; at 3.7 µM", "result": 47, "unit": "%"}, {"measurement": "growth inhibition", "setting": "[12]; at 11.0 µM", "result": 53, "unit": "%"}, {"measurement": "growth inhibition", "setting": "[12]; at 33.0 µM", "result": 53, "unit": "%"}, {"measurement": "growth inhibition", "setting": "[12]; at 100.0 µM", "result": 50, "unit": "%"}, {"measurement": "growth inhibition", "setting": "[13]; at 1.2 µM", "result": 48, "unit": "%"}, {"measurement": "growth inhibition", "setting": "[13]; at 3.7 µM", "result": 67, "unit": "%"}, {"measurement": "growth inhibition", "setting": "[13]; at 11.0 µM", "result": "72% (active)"}, {"measurement": "growth inhibition", "setting": "[13]; at 33.0 µM", "result": "72% (active)"}, {"measurement": "growth inhibition", "setting": "[13]; at 100.0 µM", "result": "70% (active)"}, {"measurement": "growth inhibition", "setting": "[14]; [16]", "result": 31, "unit": "%"}, {"measurement": "growth inhibition", "setting": "[14]; [17]", "result": "86% (active)"}, {"measurement": "growth inhibition", "setting": "[14]; at 50.0 µM", "result": 57.5, "unit": "%"}, {"measurement": "growth inhibition", "setting": "[15]; at 1.2 µM", "result": 41, "unit": "%"}, {"measurement": "growth inhibition", "setting": "[15]; at 3.7 µM", "result": 60, "unit": "%"}, {"measurement": "growth inhibition", "setting": "[15]; at 11.0 µM", "result": 67, "unit": "%"}, {"measurement": "growth inhibition", "setting": "[15]; at 33.0 µM", "result": 65, "unit": "%"}, {"measurement": "growth inhibition", "setting": "[15]; at 100.0 µM", "result": 65, "unit": "%"}]}
